For this test, the system named is THRa:RXRa (NR concentration 90 nM, RXRa partner concentration 90 nM). Nature of the test: PBM binding z-score (relative to random genomic background probes); higher = stronger binding; sequences stand for … in GC…GCGATTGACAGCGTAGAATGAAGG
Put shortly:
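Binding z-scores take random background probes as their reference. They come from custom Agilent 4×180K protein-binding microarrays incubated 1 h with ligand-free nuclear receptor dimers, with antibodies against each partner (one per run) detecting binding. Scanned fluorescence was regression-normalized.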
Consider GATACAGGGTCAGCTAGAGTCCAGAGTATGGAAA, for which the PBM binding z-score was 2.88.
With AGGATGAGGTTAAGATCAGGGAAACAGAATACAT, the PBM binding z-score was 2.66.
Take CCGAGTAGGTTATGGGGCATTCGGGCAACGGTGA: the PBM binding z-score amounted to 0.415.
TCATAAAGGTAAACAGGTGAAAGTCCGTAAGTTA displayed a PBM binding z-score of 1.22.
For ACAGACAGGGGAGTGAAGGTAACTCAGCTGGACG, the PBM binding z-score came out at 0.674.
As to CATACAGGGTCAGCTAGGCGAGAGTAGGGACGGC, the PBM binding z-score was 3.05.
For GCGACTGGGGCAAATCAGGTTACCATAAGGTTGG the value was 4.22; for ACTAGCAGGCCAAGTTTGGTTCACTCAAACAAAG, 0.405; for CCTAGTTTGTCAAGGTCACACACGCTATAGGTAC, 4.32.
CCTACTGGGCCAAAAGTCATTGATTCCAATGCTC: the PBM binding z-score is -0.256.
The result for TCTAGTTGGGCAAAGGTCACACACTCGAAATGCG reads 3.99; that for TCTCGGAGGACACGAAGCTCAGAGCTTTCCAGAG, 1.23; that for ATCTCTAGGTAACCAAGTTCAATGAATGCCGAAC, 1.89.
Take ACTATTAGTTGACTTAGTGCAACCGATACGACGC: the PBM binding z-score worked out at 0.0819.
The sequence CTCGACAGGTCGTGCTCAGGTGAGTATACCAAAC gave a PBM binding z-score of 3.08.
TCTTGTAAATCAGCAGGTTAAGAAAGCTGGCCAA came in with a PBM binding z-score of 0.32.
CCGACTGGGGCAGAAAGGTTAACATACCATCCGG gave a PBM binding z-score of 1.09.
CCTACTGGGCCATTCAGAGGTCTTTGATCATATG had a PBM binding z-score of 0.0585.
For CCTCGGAGGACCACAGGAGGTCAGAGCTGCCAGA the value was 2.76.
For ATCTCTAGGTAAAGAGAGTTCAGTGAATGCAAAT the value was 1.56.
TCTTGGAGATCAACAGGAGGTTAAGAAAGATCGA returned a PBM binding z-score of 1.14.
CCTCGGAGGAAAGAAGGTCAGAGCTGTCCGCTTT gave a PBM binding z-score of 1.93.
